Inconclusive results are not listed. Activity calls are given as the source filed them. Unless noted, calls follow the shape of the full dose curve.
Tests used:
[1] = qHTS assay to identify small molecule antagonists of the estrogen receptor beta (ER-beta) signaling pathway - cell viability counter screen (AID 1259382; active = well fitted curve in the direction sought with a large enough effect in the repeat runs; an effect the other way counts as inactive or inconclusive;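 also: HEK293T cells carrying ER-beta-UAS-bla reporter stimulated with estradiol; series mostly up to about 92 µM; nearly all actives have a fitted effect of over 55% in size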)
Summary of the method: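 ER-beta-UAS-bla HEK293T cells (2,000/well, 2% charcoal-stripped FBS) were pre-incubated 6 hr at 37C, then given compound plus 1nM final 17-beta-estradiol for 16 hr. Viability was read in the same wells by CellTiter-Glo luminescence after 30 min at room temperature.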

[2] = target: Estrogen receptor (Homo sapiens) (UniProt P03372); test: qHTS assay to identify small molecule agonists of the estrogen receptor alpha (ER-alpha) signaling pathway in the presence of an antagonist (AID 1259383); also: top concentration of the series differs between compounds; nearly all actives have a fitted effect of over 15% in size
Summary of the method: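 VM7Luc4E2 cells (endogenous full-length ER-alpha, 4×ERE-luciferase) were precultured 5 days in phenol red-free medium with 10% charcoal-stripped FBS, given 10.0nM ICI-182,780 (final), then treated with compounds at 15 concentrations for 22hr at 37C; luminescence read with ONE-Glo.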

[3] = qHTS assay to identify small molecule agonists or antagonists of the thyroid stimulating hormone receptor (TSHR) signaling pathway - wild type cell line counter screen (AID 1259384)
Summary of the method: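 Wild-type HEK293 cells were plated 18 h at 37 C/5% CO2, pin-dosed with compound plus Ro20-1724 medium, held 30 min at room temperature, then given cAMP-d2 and anti-cAMP-cryptate; fluorescence was read after 1 h. Fifteen concentrations, triplicate.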

[4] = qHTS assay to identify small molecule agonists of the estrogen receptor alpha (ER-alpha) signaling pathway in the presence of an antagonist - cell viability counter screen (AID 1259386; active = well fitted curve in the direction sought with a large enough effect in the repeat runs; an effect the other way counts as inactive or inconclusive;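 also: series mostly up to about 92 µM; cells exposed to compounds for 22 h at 37 °C before the viability read; nearly all actives have a fitted effect of over 30% in size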)
Summary of the method: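 VM7Luc4E2 cells (endogenous full-length ER-alpha, 4×ERE-luciferase) were held 5 days in phenol red-free medium with 10% charcoal-stripped FBS, plated, then given 10.0nM ICI-182,780 and compounds at 15 concentrations for 22hr at 37C; viability read by CellTiter-Fluor fluorescence.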

[5] = target: Progesterone receptor (Homo sapiens) (UniProt P06401); test: qHTS assay to identify small molecule agonists of the progesterone receptor (PR) signaling pathway (AID 1346784); also: nearly all actives have a fitted effect of over 30% in size
Summary of the method: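 Agonist qHTS: compounds pinned onto 3,000 PR-UAS-bla HEK 293T cells per well in charcoal-stripped serum medium, 16hr at 37C, then beta-lactamase activity measured by LiveBLAzer FRET fluorescence after 2 hours at room temperature.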

[6] = qHTS assay to identify small molecule antagonists of the progesterone receptor (PR) signaling pathway - cell viability counter screen (AID 1346798; active = well fitted curve in the direction sought with a large enough effect in the repeat runs; an effect the other way counts as inactive or inconclusive; also: series mostly up to about 92 µM; nearly all actives have a fitted effect of over 50% in size)
Summary of the method: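 Cytotoxicity read as CellTiter-Glo luminescence (30 min, room temperature) in the same wells as the beta-lactamase readout. HEK293T PR-UAS-bla cells in charcoal-stripped 2% FBS received compound and R5020, then 16 h at 37C, 5% CO2.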

[7] = qHTS assay to identify small molecule agonists of the progesterone receptor (PR) signaling pathway - cell viability counter screen (AID 1346799); also: nearly all actives have a fitted effect of over 45% in size
Summary of the method: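 Cytotoxicity measured by CellTiter-Glo luminescence (30 min, RT) in the same wells as the PR beta-lactamase agonist read. Those HEK293T cells had 16 h compound treatment at 37 C in 2% charcoal-stripped FBS medium.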

[8] = target: Thyrotropin receptor (Homo sapiens) (UniProt P16473); test: qHTS assay to identify small molecule antagonists of the thyroid stimulating hormone receptor (TSHR) signaling pathway (AID 1259385); also: nearly all actives have a fitted effect of over 20% in size
Summary of the method: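 TSHR-HEK293 cells were plated and held 18 h at 37C/5% CO2, then given compound plus Ro20-1724 and stimulated with TSH at 1.5 ng/mL final. After 30 min at room temperature, cAMP was detected with cAMP-d2/anti-cAMP-cryptate (1 h) by fluorescence.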

[9] = target: Progesterone receptor (Homo sapiens) (UniProt P06401); test: qHTS assay to identify small molecule antagonists of the progesterone receptor (PR) signaling pathway (AID 1346795; active = well fitted inhibition curve with a large enough effect in the signal ratio in the repeat runs, not every such curve was filed as active; the % refers to the signal ratio)
Summary of the method: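 Antagonist mode with agonist R5020 at 1 nM final and 16 hr incubation at 37C. Reporter was beta-lactamase driven by UAS in HEK293T (PR-UAS-bla), 2% charcoal-stripped serum; signal from LiveBLAzer FRET substrate, 2 hr at room temperature.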
% is scaled to controls: 0 for no effect and ±100 for the full control effect.

Sequence of Thyrotropin receptor (Homo sapiens) (P16473 whole entry, looked up): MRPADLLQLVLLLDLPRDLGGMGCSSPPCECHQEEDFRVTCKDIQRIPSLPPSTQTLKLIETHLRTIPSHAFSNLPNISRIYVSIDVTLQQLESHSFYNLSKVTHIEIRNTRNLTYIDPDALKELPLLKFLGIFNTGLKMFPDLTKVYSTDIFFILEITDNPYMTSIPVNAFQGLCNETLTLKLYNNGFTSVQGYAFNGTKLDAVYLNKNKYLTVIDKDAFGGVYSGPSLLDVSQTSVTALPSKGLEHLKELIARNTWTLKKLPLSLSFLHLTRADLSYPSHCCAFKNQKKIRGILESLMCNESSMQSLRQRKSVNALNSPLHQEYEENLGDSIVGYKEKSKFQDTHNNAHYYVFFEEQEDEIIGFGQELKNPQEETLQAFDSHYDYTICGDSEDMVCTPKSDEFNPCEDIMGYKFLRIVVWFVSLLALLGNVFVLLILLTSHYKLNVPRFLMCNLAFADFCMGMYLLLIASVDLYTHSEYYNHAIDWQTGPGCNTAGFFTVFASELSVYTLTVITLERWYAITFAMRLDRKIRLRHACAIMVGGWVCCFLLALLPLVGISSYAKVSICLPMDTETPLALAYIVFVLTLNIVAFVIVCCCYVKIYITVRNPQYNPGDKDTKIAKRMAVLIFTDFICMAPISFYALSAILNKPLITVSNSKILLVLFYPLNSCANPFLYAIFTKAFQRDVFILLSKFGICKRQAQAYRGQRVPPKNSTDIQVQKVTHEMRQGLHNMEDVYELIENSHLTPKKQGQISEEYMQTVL
Sequence of Estrogen receptor (Homo sapiens) (P03372 whole entry, looked up): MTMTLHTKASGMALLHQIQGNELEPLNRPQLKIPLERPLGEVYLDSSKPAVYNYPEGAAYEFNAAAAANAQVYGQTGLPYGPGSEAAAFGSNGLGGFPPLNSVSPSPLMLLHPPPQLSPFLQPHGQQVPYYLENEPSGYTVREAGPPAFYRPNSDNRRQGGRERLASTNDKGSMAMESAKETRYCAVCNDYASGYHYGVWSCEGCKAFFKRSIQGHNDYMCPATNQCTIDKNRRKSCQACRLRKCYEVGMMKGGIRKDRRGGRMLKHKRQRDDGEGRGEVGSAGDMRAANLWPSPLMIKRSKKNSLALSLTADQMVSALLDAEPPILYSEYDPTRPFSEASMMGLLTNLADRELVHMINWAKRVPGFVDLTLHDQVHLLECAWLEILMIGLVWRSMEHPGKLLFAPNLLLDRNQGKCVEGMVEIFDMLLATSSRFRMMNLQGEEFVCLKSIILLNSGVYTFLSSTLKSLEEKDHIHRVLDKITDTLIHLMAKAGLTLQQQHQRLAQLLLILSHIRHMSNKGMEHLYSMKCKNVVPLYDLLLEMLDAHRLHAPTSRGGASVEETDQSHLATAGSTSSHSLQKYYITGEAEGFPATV
Sequence of Progesterone receptor (Homo sapiens) (P06401 whole entry, looked up): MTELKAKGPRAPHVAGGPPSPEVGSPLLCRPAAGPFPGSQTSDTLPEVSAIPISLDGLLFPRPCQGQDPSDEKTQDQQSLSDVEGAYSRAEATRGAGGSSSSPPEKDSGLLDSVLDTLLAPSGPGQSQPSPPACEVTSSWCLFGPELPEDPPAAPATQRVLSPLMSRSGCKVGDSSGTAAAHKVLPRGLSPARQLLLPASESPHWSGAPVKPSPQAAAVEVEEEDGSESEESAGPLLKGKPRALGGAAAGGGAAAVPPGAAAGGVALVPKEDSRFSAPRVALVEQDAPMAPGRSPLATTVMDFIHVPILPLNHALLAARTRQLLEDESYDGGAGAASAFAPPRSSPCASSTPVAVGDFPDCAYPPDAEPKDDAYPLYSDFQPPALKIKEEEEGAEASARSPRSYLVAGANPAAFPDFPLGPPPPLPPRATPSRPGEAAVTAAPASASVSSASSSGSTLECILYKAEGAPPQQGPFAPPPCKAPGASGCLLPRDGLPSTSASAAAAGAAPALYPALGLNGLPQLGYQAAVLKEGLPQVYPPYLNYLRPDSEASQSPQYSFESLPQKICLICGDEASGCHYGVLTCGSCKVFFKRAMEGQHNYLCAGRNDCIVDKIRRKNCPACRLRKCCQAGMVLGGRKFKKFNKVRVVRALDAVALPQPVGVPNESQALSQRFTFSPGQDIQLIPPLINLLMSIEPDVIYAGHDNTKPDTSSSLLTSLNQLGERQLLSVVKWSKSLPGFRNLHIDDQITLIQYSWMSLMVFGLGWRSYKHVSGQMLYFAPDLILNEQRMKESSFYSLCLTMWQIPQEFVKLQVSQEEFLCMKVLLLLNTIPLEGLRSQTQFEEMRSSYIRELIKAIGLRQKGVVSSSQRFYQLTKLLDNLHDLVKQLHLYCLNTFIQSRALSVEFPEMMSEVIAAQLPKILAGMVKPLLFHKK

C=CCOC(=O)c1ccc(C(=O)OCC=C)c(C(=O)OCC=C)c1
inactive: outcome [1] | outcome [2] | outcome [3] | Potency [4] | Potency [5] | Potency [6] | Potency [7]

C[C@H](CCC(=O)O)[C@H]1CC[C@H]2[C@@H]3[C@H](O)C[C@@H]4C[C@H](O)CC[C@]4(C)[C@H]3C[C@H](O)[C@]12C
inactive: outcome [1] | outcome [2] | outcome [3] | outcome [8] | Potency [5] | Potency [9] | Potency [6] | Potency [7]

CCN(Cc1cccc(S(=O)(=O)O)c1)c1ccccc1
inactive: outcome [1] | outcome [2] | outcome [3] | outcome [8] | Potency [5] | Potency [9] | Potency [6] | Potency [7]

O=C(O)CCNC(=O)c1ccccc1
inactive: outcome [1] | outcome [2] | outcome [3] | outcome [8] | Potency [5] | Potency [9] | Potency [6] | Potency [7]

Cc1oc(=O)oc1CN1CCN(c2cc3c(cc2F)c(=O)c(C(=O)O)c2n3C(C)S2)CC1 (stereo not given)
inactive: outcome [1] | outcome [2] | outcome [3] | outcome [8] | Potency [4] | Potency [5] | Potency [9] | Potency [7]

O=C(Oc1ccccc1C(=O)O)c1ccccc1O
inactive: outcome [1] | outcome [2] | outcome [3] | outcome [8] | Potency [4] | Potency [5] | Potency [9] | Potency [6] | Potency [7]

COC(/C=C(\C)CCC=C(C)C)OC
inactive: outcome [1] | outcome [2] | outcome [3] | outcome [8] | Potency [4] | Potency [9] | Potency [6]

CCS(=O)(=O)CCn1c([N+](=O)[O-])cnc1C
inactive: outcome [1] | outcome [2] | outcome [3] | outcome [8] | Potency [4] | Potency [5] | Potency [9] | Potency [7]

CCCCOC(=O)C(C)OC(=O)CCC (stereo not given)
inactive: outcome [1] | outcome [2] | outcome [3] | outcome [8] | Potency [4] | Potency [5] | Potency [9] | Potency [6] | Potency [7]

CC(=O)/C=C/c1ccco1
inactive: outcome [1] | outcome [2] | outcome [3] | Potency [4] | Potency [5] | Potency [9] | Potency [7]

CCCCCCCC/C=C\CCCCCCCC(=O)OC[C@@H](O)[C@H]1OC[C@H](O)[C@H]1O
inactive: outcome [1] | outcome [2] | outcome [3] | outcome [8] | Potency [4] | Potency [5] | Potency [9] | Potency [7]

O=P(O)(O)OCC(O)CO (stereo not given)
inactive: outcome [1] | outcome [2] | Potency [4] | Potency [5] | Potency [9] | Potency [6]

O=[Si]=O
inactive: outcome [1] | outcome [2] | Potency [4] | Potency [5] | Potency [9] | Potency [6] | Potency [7]

CC(=O)OCC(=O)[C@@]1(O)[C@H](OC(C)=O)C[C@H]2[C@@H]3CCC4=CC(=O)C=C[C@]4(C)[C@@]3(F)[C@@H](O)C[C@@]21C
inactive: outcome [1] | outcome [2] | Potency [4] | Potency [5] | Potency [6] | Potency [7]

Cc1cc(O)c2c(c1)C(=O)c1cccc(O)c1C2=O
inactive: outcome [1] | outcome [2] | Potency [5] | Potency [6] | Potency [7]

C[C@H](CCC(=O)NCC(=O)O)[C@H]1CC[C@H]2[C@@H]3[C@H](O)C[C@@H]4C[C@H](O)CC[C@]4(C)[C@H]3C[C@H](O)[C@]12C
inactive: outcome [1] | outcome [3] | outcome [8] | Potency [4] | Potency [5] | Potency [9]

NC(Cc1c[nH]c2ccccc12)C(=O)O (stereo not given)
inactive: outcome [1] | outcome [3] | outcome [8] | Potency [4] | Potency [5] | Potency [9] | Potency [6]

CCCCCCCCCCCCC1CO1 (stereo not given)
inactive: outcome [1] | outcome [2] | Potency [4] | Potency [9] | Potency [6]

Nc1ccc(/C=C/c2ccc(N)cc2S(=O)(=O)O)c(S(=O)(=O)O)c1
inactive: activity change, negative = cytotoxicity [1] 6.78% [at 0.349 µM] | activation [2] 0.0248% [at 0.349 µM] | activity change, negative = cytotoxicity [4] 0.0708% [at 0.349 µM] | activation [5] 0.0887% [at 0.349 µM] | activity change, negative = inhibition [9] 3.92% [at 0.348 µM] | activity change, negative = cytotoxicity [6] 0.087% [at 0.348 µM]
